# Results filed as inconclusive are left out. Entries that show only a call come without a potency. A number with no mark means an inactive call. Activity calls are given as the source filed them. Calls come from the whole dose curve; as a rule, active = well fitted curve in the direction sought with a large enough effect; inconclusive = small, poorly fitted or top-dose-only effect, or another doubt; inactive = no such curve, though single readings can be large; an effect the other way counts as inactive or inconclusive.
# Columns and labels:
# [1] = qHTS of pediatric cancer cell lines to identify multiple opportunities for drug repurposing: Primary screen for SK-N-SH cells (AID 1347098); note: nearly all actives have a fitted effect of over 65% in size; note: potency is the fitted concentration of half-maximal effect;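 for activity change, negative = cytotoxic: DMSO served as neutral control and bortezomib at 2.3 µM as positive control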
# Summary of the method: (§1)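 Cells (500-1,000/well) rested 5 h, then received compounds for 48 h; metabolically active cells were measured by CellTiter-Glo luminescence. Final concentrations spanned up to 46 µM (MIPE, 11-point) or 0.59 nM-46 µM (NPC, 8-point) in primary screens, 11-point in follow-ups.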
# [2] = qHTS of pediatric cancer cell lines to identify multiple opportunities for drug repurposing: Primary screen for NB1643 cells (AID 1347099); note: nearly all actives have a fitted effect of over 50% in size
# Summary of the method: (§2)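 CRCs from 8- or 11-point titrations (lowest final 0.59 nM NPC, 0.78 nM MIPE). Cell viability: CellTiter-Glo after 48 h incubation, 15 min room-temperature development, luminescence imaging.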
# [3] = qHTS of pediatric cancer cell lines to identify multiple opportunities for drug repurposing: Primary screen for LAN-5 cells (AID 1347100); note: potency is the fitted concentration of half-maximal effect
# Summary of the method: as §1
# [4] = qHTS of pediatric cancer cell lines to identify multiple opportunities for drug repurposing: Primary screen for BT-12 cells (AID 1347101); note: nearly all actives have a fitted effect of over 25% in size; note: potency is the fitted concentration of half-maximal effect
# Summary of the method: as §1
# [5] = qHTS of pediatric cancer cell lines to identify multiple opportunities for drug repurposing: Primary screen for Rh18 cells (AID 1347102); note: nearly all actives have a fitted effect of over 65% in size; note: potency is the fitted concentration of half-maximal effect
# Summary of the method: as §1
# [6] = qHTS of pediatric cancer cell lines to identify multiple opportunities for drug repurposing: Primary screen for OHS-50 cells (AID 1347103); note: nearly all actives have a fitted effect of over 40% in size; note: potency is the fitted concentration of half-maximal effect
# Summary of the method: as §1
# [7] = qHTS of pediatric cancer cell lines to identify multiple opportunities for drug repurposing: Primary screen for RD cells (AID 1347104); note: nearly all actives have a fitted effect of over 55% in size; note: potency is the fitted concentration of half-maximal effect
# Summary of the method: as §2
# [8] = qHTS of pediatric cancer cell lines to identify multiple opportunities for drug repurposing: Primary screen for MG 63 (6-TG R) cells (AID 1347105); note: nearly all actives have a fitted effect of over 50% in size; note: potency is the fitted concentration of half-maximal effect
# Summary of the method: as §2
# [9] = qHTS of pediatric cancer cell lines to identify multiple opportunities for drug repurposing: Primary screen for control Hh wild type fibroblast cells (AID 1347106);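 note: series mostly up to about 46 µM; a drop in luminescence marks cytotoxicity and a rise apparent proliferation; nearly all actives have a fitted effect of over 55% in size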
# Summary of the method: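 Cells (500-1,000/well) in growth media were settled 5 h at 37 degrees C, then given compounds for 48 h. Viability was read as CellTiter-Glo luminescence. Primary runs used MIPE at 11 points (0.78 nM-46 µM) and NPC at 8 points (0.59 nM-46 µM); follow-ups used 11 points.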
# [10] = qHTS of pediatric cancer cell lines to identify multiple opportunities for drug repurposing: Primary screen for Saos-2 cells (AID 1347097); note: nearly all actives have a fitted effect of over 40% in size; note: potency is the fitted concentration of half-maximal effect
# Summary of the method: as §2
smiles,measurement,setting,value
O=C1OC(OC(=O)c2cccnc2Nc2cccc(C(F)(F)F)c2)c2ccccc21 (stereo unspecified),Potency,[1],inactive
same,Potency,[2],inactive
same,Potency,[3],inactive
same,Potency,[4],inactive
same,Potency,[5],inactive
same,Potency,[6],inactive
same,Potency,[7],inactive
same,Potency,[8],inactive
same,outcome,[9],inactive
CCOc1nc2cccc(C(=O)O)c2n1Cc1ccc(-c2ccccc2-c2nn[nH]n2)cc1,Potency,[1],inactive
same,Potency,[2],inactive
same,Potency,[3],inactive
same,Potency,[4],inactive
same,Potency,[5],inactive
same,Potency,[6],inactive
same,Potency,[7],inactive
same,Potency,[8],inactive
same,outcome,[9],inactive
O=S(=O)(O)NC1CCCCC1,Potency,[10],inactive
same,Potency,[4],inactive
same,Potency,[5],inactive
same,Potency,[6],inactive
same,Potency,[7],inactive
same,Potency,[8],inactive
same,outcome,[9],inactive
Cc1cc2c(cc1S(N)(=O)=O)S(=O)(=O)CCC2,Potency,[1],inactive
same,Potency,[2],inactive
same,Potency,[3],inactive
same,Potency,[5],inactive
same,Potency,[6],inactive
same,Potency,[7],inactive
same,Potency,[8],inactive
same,outcome,[9],inactive
Cc1cc(C(C#N)c2ccc(Cl)cc2)c(Cl)cc1NC(=O)c1cc(I)cc(I)c1O (stereo unspecified),Potency,[10],26.6 µM (active)
same,Potency,[5],inactive
same,Potency,[6],30.9 µM (active)
same,outcome,[9],inactive
CN1CCN(C2Cc3ccccc3Sc3ccc(Cl)cc32)CC1 (stereo unspecified),Potency,[3],9.44 µM (active)
same,Potency,[6],27.6 µM (active)
same,outcome,[9],inactive
CCN(CC)CCCC(C)Nc1c2ccc(Cl)cc2nc2ccc(OC)cc12 (stereo unspecified),Potency,[6],17.4 µM (active)
same,Potency,[7],23.7 µM (active)
same,outcome,[9],inactive
CO/N=C(\C(=O)N[C@@H]1C(=O)N2C(C(=O)O)=C(CSc3nc(=O)c(O)nn3C)CS[C@H]12)c1csc(N)n1,Potency,[1],inactive
same,Potency,[3],inactive
same,Potency,[4],inactive
same,Potency,[5],inactive
same,Potency,[7],inactive
same,Potency,[8],inactive
same,outcome,[9],inactive
NC(N)=NCCC[C@H](N)C(=O)O,"activity change, negative = cytotoxic",[1],-0.158% [at 6 µM]
same,"activity change, negative = cytotoxic",[4],1.23% [at 6.03 µM]
same,"activity change, negative = cytotoxic",[6],-1.99% [at 6.18 µM]
same,"activity change, negative = cytotoxic",[7],2.4% [at 4.84 µM]
same,"activity change, negative = cytotoxic",[8],-20.2% [at 4.84 µM]
same,"activity change, negative = cytotoxic",[9],15% [at 4.84 µM]
NC(=O)NNc1ccccc1,Potency,[2],inactive
same,Potency,[3],inactive
same,Potency,[4],inactive
same,Potency,[5],inactive
same,Potency,[6],inactive
same,Potency,[7],inactive
same,outcome,[9],inactive
Cc1c(O)cccc1C(=O)N[C@@H](CSc1ccccc1)[C@H](O)CN1C[C@H]2CCCC[C@H]2C[C@H]1C(=O)NC(C)(C)C,Potency,[6],24.6 µM (active)
same,Potency,[7],23.7 µM (active)
same,Potency,[8],26.6 µM (active)
same,outcome,[9],inactive
CC(=O)OCC(=O)[C@@]1(O)CC[C@H]2[C@@H]3CCC4=CC(=O)CC[C@]4(C)[C@H]3C(=O)C[C@@]21C,Potency,[1],inactive
same,Potency,[3],inactive
same,Potency,[6],inactive
same,Potency,[7],inactive
same,Potency,[8],inactive
same,outcome,[9],inactive
CCCCN1CCCC[C@H]1C(=O)Nc1c(C)cccc1C,Potency,[2],inactive
same,Potency,[3],inactive
same,Potency,[4],inactive
same,Potency,[5],inactive
same,Potency,[7],inactive
same,Potency,[8],inactive
same,outcome,[9],inactive
CCCCC(CC)COC(=O)c1ccccc1O (stereo unspecified),Potency,[2],inactive
same,Potency,[4],inactive
same,Potency,[5],inactive
same,Potency,[6],inactive
same,Potency,[7],inactive
same,Potency,[8],inactive
same,outcome,[9],inactive
CN(C)CCCO[C@@H]1[C@H]2OC(C)(C)O[C@H]2O[C@@H]1C(O)CO (stereo partly specified),Potency,[1],inactive
same,Potency,[3],inactive
same,Potency,[4],inactive
same,Potency,[6],inactive
same,Potency,[7],inactive
same,Potency,[8],inactive
same,outcome,[9],inactive
CC(CN1c2ccccc2Sc2ccccc21)N(C)C (stereo unspecified),Potency,[3],inactive
same,Potency,[8],inactive
same,outcome,[9],inactive
CN(C)CCCN1c2ccccc2Sc2ccc(Cl)cc21,Potency,[1],6.12 µM (active)
same,Potency,[6],27.6 µM (active)
same,outcome,[9],inactive
O=S(=O)(O)c1cc(I)c(O)c2ncccc12,Potency,[2],inactive
same,Potency,[3],inactive
same,Potency,[4],inactive
same,Potency,[5],inactive
same,Potency,[6],inactive
same,Potency,[7],inactive
same,Potency,[8],inactive
same,outcome,[9],inactive
CCCCC/C(C=O)=C\c1ccccc1,Potency,[3],inactive
same,Potency,[6],0.001 µM (active)
same,Potency,[7],inactive
same,Potency,[8],inactive
same,outcome,[9],inactive
CC(O)COc1ccccc1 (stereo unspecified),Potency,[1],inactive
same,Potency,[4],inactive
same,Potency,[6],inactive
same,Potency,[7],inactive
same,Potency,[8],inactive
same,outcome,[9],inactive
CC(=O)Oc1c(C)c(C)c2c(c1C)CC[C@@](C)(CCC[C@H](C)CCC[C@H](C)CCCC(C)C)O2,Potency,[1],inactive
same,Potency,[3],inactive
same,Potency,[4],inactive
same,Potency,[7],inactive
same,Potency,[8],inactive
same,outcome,[9],inactive
COc1ccc2cc1Oc1ccc(cc1)C[C@H]1c3c(cc4c(c3Oc3cc5c(cc3OC)CCN(C)[C@@H]5C2)OCO4)CCN1C,Potency,[4],24.6 µM (active)
same,Potency,[6],15.5 µM (active)
same,Potency,[7],23.7 µM (active)
c1ccc2c(CC3=NCCN3)cccc2c1,Potency,[1],inactive
same,Potency,[3],inactive
same,Potency,[7],inactive
same,Potency,[8],inactive
same,outcome,[9],inactive
CNCCC(Oc1ccc(C(F)(F)F)cc1)c1ccccc1 (stereo unspecified),Potency,[3],inactive
same,Potency,[6],27.6 µM (active)
same,Potency,[8],16.8 µM (active)
same,outcome,[9],inactive
CNCCCC1c2ccccc2C=Cc2ccccc21,Potency,[2],inactive
same,Potency,[6],21.9 µM (active)
same,Potency,[7],26.6 µM (active)
same,outcome,[9],inactive
CC(CN(C)C)CN1c2ccccc2CCc2ccccc21 (stereo unspecified),Potency,[3],inactive
same,Potency,[6],17.4 µM (active)
same,Potency,[8],inactive
same,outcome,[9],inactive
CN1CCOC(c2ccccc2)c2ccccc2C1 (stereo unspecified),Potency,[2],inactive
same,Potency,[3],inactive
same,Potency,[4],inactive
same,Potency,[5],inactive
same,Potency,[6],inactive
same,Potency,[7],inactive
same,Potency,[8],inactive
same,outcome,[9],inactive
CC1=C(CC(=O)O)c2cc(F)ccc2/C1=C\c1ccc(S(C)(=O)=O)cc1,Potency,[2],inactive
same,Potency,[5],inactive
same,Potency,[6],inactive
same,Potency,[7],inactive
same,Potency,[8],inactive
same,outcome,[9],inactive
CN1CCC[C@@H]1Cc1c[nH]c2ccc(CCS(=O)(=O)c3ccccc3)cc12,Potency,[2],inactive
same,Potency,[3],inactive
same,Potency,[5],inactive
same,Potency,[6],inactive
same,Potency,[7],inactive
same,Potency,[8],inactive
same,outcome,[9],inactive
CCn1cc(C(=O)O)c(=O)c2cnc(N3CCNCC3)nc21,Potency,[3],inactive
same,Potency,[4],inactive
same,Potency,[5],inactive
same,Potency,[6],inactive
same,Potency,[7],inactive
same,Potency,[8],inactive
same,outcome,[9],inactive
CCCCCCCCCCCCOS(=O)(=O)O,Potency,[2],inactive
same,Potency,[4],inactive
same,Potency,[5],inactive
same,Potency,[6],inactive
same,Potency,[7],inactive
same,Potency,[8],inactive
same,outcome,[9],inactive
OCc1cc(C(O)CNCCCCCCOCCCCc2ccccc2)ccc1O (stereo unspecified),Potency,[3],inactive
same,Potency,[8],inactive
same,outcome,[9],inactive
CC[C@H]1CN2CCc3cc(OC)c(OC)cc3[C@@H]2C[C@@H]1C[C@H]1NCCc2cc(OC)c(OC)cc21,Potency,[3],0.335 µM (active)
same,Potency,[4],0.347 µM (active)
same,Potency,[5],2.11 µM (active)
same,Potency,[7],0.335 µM (active)
same,Potency,[8],2.11 µM (active)
CCN(CC)CCOC(=O)C1(C2CCCCC2)CCCCC1,Potency,[2],inactive
same,Potency,[3],inactive
same,Potency,[7],inactive
same,Potency,[8],inactive
same,outcome,[9],inactive
COCCOC(=O)C1=C(C)NC(C)=C(C(=O)OC/C=C/c2ccccc2)C1c1cccc([N+](=O)[O-])c1 (stereo unspecified),Potency,[5],inactive
same,outcome,[9],inactive
Cc1c(Cl)cccc1Nc1ccccc1C(=O)O,Potency,[1],inactive
same,Potency,[4],inactive
same,Potency,[7],inactive
same,Potency,[8],inactive
same,outcome,[9],inactive
COc1cc(C)c(Cc2cnc(N)nc2N)cc1OC,Potency,[3],inactive
same,Potency,[4],inactive
same,Potency,[5],inactive
same,Potency,[6],inactive
same,Potency,[7],inactive
same,Potency,[8],inactive
same,outcome,[9],inactive
C[C@](N)(Cc1ccc(O)cc1)C(=O)O,"activity change, negative = cytotoxic",[1],-0.998% [at 6 µM]
same,"activity change, negative = cytotoxic",[3],-5.33% [at 4.84 µM]
same,"activity change, negative = cytotoxic",[4],0.753% [at 6.03 µM]
same,"activity change, negative = cytotoxic",[6],-5.63% [at 6.18 µM]
same,"activity change, negative = cytotoxic",[8],-28.9% [at 4.84 µM]
same,"activity change, negative = cytotoxic",[9],5.39% [at 4.84 µM]
CN(C)CCC=C1c2ccccc2CCc2ccccc21,Potency,[2],inactive
same,Potency,[8],inactive
same,outcome,[9],inactive
C[C@]12CC[C@@H]3c4ccc(O)cc4CC[C@H]3[C@@H]1CC[C@@H]2OC(=O)CCC1CCCC1,Potency,[1],inactive
same,Potency,[5],inactive
same,Potency,[6],27.6 µM (active)
same,outcome,[9],inactive
O=C1Nc2ccc(Cl)cc2[C@@](C#CC2CC2)(C(F)(F)F)O1,Potency,[3],inactive
same,Potency,[5],inactive
same,Potency,[7],inactive
same,outcome,[9],inactive
Cn1c(=O)c2c(ncn2CC2OCCO2)n(C)c1=O,Potency,[2],inactive
same,Potency,[3],inactive
same,Potency,[4],inactive
same,Potency,[5],inactive
same,Potency,[7],inactive
same,Potency,[8],inactive
same,outcome,[9],inactive
CCCCOC(=O)c1ccc(O)cc1,Potency,[3],inactive
same,Potency,[5],inactive
same,Potency,[7],inactive
same,Potency,[8],inactive
same,outcome,[9],inactive
CC(=O)O[C@@]12CO[C@@H]1C[C@H](O)[C@@]1(C)C(=O)[C@H](O)C3=C(C)[C@@H](OC(=O)[C@H](O)[C@@H](NC(=O)OC(C)(C)C)c4ccccc4)C[C@@](O)([C@@H](OC(=O)c4ccccc4)[C@H]21)C3(C)C,Potency,[5],inactive
same,outcome,[9],inactive
CSc1ccc2c(c1)C(N1CCN(C)CC1)Cc1ccccc1S2 (stereo unspecified),Potency,[1],27.3 µM (active)
same,Potency,[6],27.6 µM (active)
same,outcome,[9],inactive
